PMC12820563, “FoxP3 forms a head-to-head dimer in vivo and stabilizes its multimerization on adjacent microsatellites”
Over roughly 16,000 sequences, “rpm ratio (pull-down/input)” has its median near 0.5; the highest 2% begin near 5.5. For the sample, the highest values were picked, then their nearest neighbours and some sequences at random.

Target: T1, MBP-FoxP3dN (Mus musculus, UniProt Q99JB6 188-423)
T1 sequence: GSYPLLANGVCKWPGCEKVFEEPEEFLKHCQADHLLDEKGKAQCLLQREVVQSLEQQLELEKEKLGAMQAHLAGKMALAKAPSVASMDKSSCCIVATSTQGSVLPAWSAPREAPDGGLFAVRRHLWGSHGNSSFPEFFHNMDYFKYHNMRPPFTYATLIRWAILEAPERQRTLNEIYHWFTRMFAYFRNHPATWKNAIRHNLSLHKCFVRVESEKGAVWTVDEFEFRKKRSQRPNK
Test: PD-seq (MBP pull-down with sequencing); 20 mM Tris-HCl pH 7.5, 100 mM NaCl, 1.5 mM MgCl2, 0.4 uM protein, 0.1 uM dsDNA library, 30 min, room temperature, amylose pull-down; high values mean tight binding
Conditions: protein: recombinant; tags: His6-MBP; chain copies: 2; dsDNA, one strand shown
Outline: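 His6-MBP-tagged mouse FoxP3 or FoxP1 fragment lacking the N-terminus, expressed in E. coli, was mixed at 0.4 µM with 0.1 µM Klenow-filled double-stranded degenerate DNA library. Incubation was 30 min at room temperature in Tris pH 7.5 buffer with NaCl and MgCl2. Complexes were caught on amylose resin and washed three times; DNA was released with proteinase K, PCR-barcoded and Illumina-sequenced. Binding is reads-per-million enrichment, pull-down over input, with replicates pooled.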

First: GATGATTGTTCTCCCAGCTGATGAATTGCGCAACTCGAGTAAACAAATTTTCCTAATCTTTCTGTTCAAGCGCCATCTAC
Second: GATGATTGTTCTCCCAGCTGATGAATTGCCCAACTCGAGTAAACAAATTTTCCTAATCTTTCTGTTCAAGCGCCATCTAC
The binding signal of the first is higher: 6.43 RPM ratio (pull-down/input) for the first, 0.42 RPM ratio (pull-down/input) for the second.

Compared with “GATGATTGTTCTCCCAGCTGATGAATTCGCAAACTCGAGTAAACAAATTTTCCTAATCTTTCTGTTCAAGCGCCATCTAC”, “GATGATTGTTCTCCCAGCTGATGAATTCGCCAACTCGAGTAAACAAATTTTCCTAATCTTTCTGTTCAAGCGCCATCTAC” is lower in binding signal: 0.431 RPM ratio (pull-down/input) for the first, 0.292 RPM ratio (pull-down/input) for the second.

Going from “GATGATTGTTCTCCCAGCTGATGAATTTCGCAACTCGAGTAAACAAATTTTCCTAATCTTTCTGTTCAAGCGCCATCTAC” to “GATGATTGTTCTCCCAGCTGATGAATTTTTCAACTCGAGTAAACAAATTTTCCTAATCTTTCTGTTCAAGCGCCATCTAC”, the binding signal falls from 5.53 RPM ratio (pull-down/input) to 0.287 RPM ratio (pull-down/input).

Compared with “GATGATTGTTCTCCCAGCTGATGAATTTCCCGTGTCGAGTAAACAAATTTTCCTAATCTTTCTGTTCAAGCGCCATCTAC”, “GATGATTGTTCTCCCAGCTGATGAATTAGCTTCTTCGAGTAAACAAATTTTCCTAATCTTTCTGTTCAAGCGCCATCTAC” is higher in binding signal: 0.287 RPM ratio (pull-down/input) for the first, 0.901 RPM ratio (pull-down/input) for the second.

Compared with “GATGATTGTTCTCCCAGCTGATGAATTAGTTGTGTCGAGTAAACAAATTTTCCTAATCTTTCTGTTCAAGCGCCATCTAC”, “GATGATTGTTCTCCCAGCTGATGAATTAGTGTTGTCGAGTAAACAAATTTTCCTAATCTTTCTGTTCAAGCGCCATCTAC” is lower in binding signal: 6.21 RPM ratio (pull-down/input) for the first, 3.93 RPM ratio (pull-down/input) for the second.

First: GATGATTGTTCTCCCAGCTGATGAATTAGTTCTCTCGAGTAAACAAATTTTCCTAATCTTTCTGTTCAAGCGCCATCTAC
Second: GATGATTGTTCTCCCAGCTGATGAATTAGTTCTGTCGAGTAAACAAATTTTCCTAATCTTTCTGTTCAAGCGCCATCTAC
The binding signal of the first is higher: 0.491 RPM ratio (pull-down/input) for the first, 0.398 RPM ratio (pull-down/input) for the second.

First: GATGATTGTTCTCCCAGCTGATGAATTAGTTGTCTCGAGTAAACAAATTTTCCTAATCTTTCTGTTCAAGCGCCATCTAC
Second: GATGATTGTTCTCCCAGCTGATGAATTAGCTGTCTCGAGTAAACAAATTTTCCTAATCTTTCTGTTCAAGCGCCATCTAC
The binding signal of the first is higher: 5.87 RPM ratio (pull-down/input) for the first, 2.44 RPM ratio (pull-down/input) for the second.

Compared with “GATGATTGTTCTCCCAGCTGATGAATTTCAGGGCTCGAGTAAACAAATTTTCCTAATCTTTCTGTTCAAGCGCCATCTAC”, “GATGATTGTTCTCCCAGCTGATGAATTGCAGACCTCGAGTAAACAAATTTTCCTAATCTTTCTGTTCAAGCGCCATCTAC” is higher in binding signal: 0.225 RPM ratio (pull-down/input) for the first, 0.496 RPM ratio (pull-down/input) for the second.

First: GATGATTGTTCTCCCAGCTGATGAATTTTGGCTCTCGAGTAAACAAATTTTCCTAATCTTTCTGTTCAAGCGCCATCTAC
Second: GATGATTGTTCTCCCAGCTGATGAATTCCGATCATCGAGTAAACAAATTTTCCTAATCTTTCTGTTCAAGCGCCATCTAC
The binding signal of the first is higher: 0.475 RPM ratio (pull-down/input) for the first, 0.404 RPM ratio (pull-down/input) for the second.

Compared with “GATGATTGTTCTCCCAGCTGATGAATTCAGCAGCTCGAGTAAACAAATTTTCCTAATCTTTCTGTTCAAGCGCCATCTAC”, “GATGATTGTTCTCCCAGCTGATGAATTCTCAGCATCGAGTAAACAAATTTTCCTAATCTTTCTGTTCAAGCGCCATCTAC” is lower in binding signal: 0.994 RPM ratio (pull-down/input) for the first, 0.635 RPM ratio (pull-down/input) for the second.

First: GATGATTGTTCTCCCAGCTGATGAATTCCAGCATTCGAGTAAACAAATTTTCCTAATCTTTCTGTTCAAGCGCCATCTAC
Second: GATGATTGTTCTCCCAGCTGATGAATTTCAGCATTCGAGTAAACAAATTTTCCTAATCTTTCTGTTCAAGCGCCATCTAC
The binding signal of the first is lower: 4.11 RPM ratio (pull-down/input) for the first, 4.99 RPM ratio (pull-down/input) for the second.

Compared with “GATGATTGTTCTCCCAGCTGATGAATTCAGCATTTCGAGTAAACAAATTTTCCTAATCTTTCTGTTCAAGCGCCATCTAC”, “GATGATTGTTCTCCCAGCTGATGAATTCAGCATCTCGAGTAAACAAATTTTCCTAATCTTTCTGTTCAAGCGCCATCTAC” is higher in binding signal: 5.86 RPM ratio (pull-down/input) for the first, 6.49 RPM ratio (pull-down/input) for the second.

Compared with “GATGATTGTTCTCCCAGCTGATGAATTCCGCACTTCGAGTAAACAAATTTTCCTAATCTTTCTGTTCAAGCGCCATCTAC”, “GATGATTGTTCTCCCAGCTGATGAATTTGGGTCATCGAGTAAACAAATTTTCCTAATCTTTCTGTTCAAGCGCCATCTAC” is lower in binding signal: 1.22 RPM ratio (pull-down/input) for the first, 0.724 RPM ratio (pull-down/input) for the second.

First: GATGATTGTTCTCCCAGCTGATGAATTCTTTACTTCGAGTAAACAAATTTTCCTAATCTTTCTGTTCAAGCGCCATCTAC
Second: GATGATTGTTCTCCCAGCTGATGAATTGGGGATTTCGAGTAAACAAATTTTCCTAATCTTTCTGTTCAAGCGCCATCTAC
The binding signal of the first is lower: 0.373 RPM ratio (pull-down/input) for the first, 0.404 RPM ratio (pull-down/input) for the second.

Compared with “GATGATTGTTCTCCCAGCTGATGAATTTCGTGAATCGAGTAAACAAATTTTCCTAATCTTTCTGTTCAAGCGCCATCTAC”, “GATGATTGTTCTCCCAGCTGATGAATTCAGCTCATCGAGTAAACAAATTTTCCTAATCTTTCTGTTCAAGCGCCATCTAC” is higher in binding signal: 0.281 RPM ratio (pull-down/input) for the first, 0.381 RPM ratio (pull-down/input) for the second.

Compared with “GATGATTGTTCTCCCAGCTGATGAATTTTGAGCCTCGAGTAAACAAATTTTCCTAATCTTTCTGTTCAAGCGCCATCTAC”, “GATGATTGTTCTCCCAGCTGATGAATTCTGCCTCTCGAGTAAACAAATTTTCCTAATCTTTCTGTTCAAGCGCCATCTAC” is higher in binding signal: 0.568 RPM ratio (pull-down/input) for the first, 5.87 RPM ratio (pull-down/input) for the second.

Compared with “GATGATTGTTCTCCCAGCTGATGAATTCTGTGCCTCGAGTAAACAAATTTTCCTAATCTTTCTGTTCAAGCGCCATCTAC”, “GATGATTGTTCTCCCAGCTGATGAATTTTTCGCCTCGAGTAAACAAATTTTCCTAATCTTTCTGTTCAAGCGCCATCTAC” is lower in binding signal: 1.19 RPM ratio (pull-down/input) for the first, 0.467 RPM ratio (pull-down/input) for the second.

Going from “GATGATTGTTCTCCCAGCTGATGAATTCTGCGCCTCGAGTAAACAAATTTTCCTAATCTTTCTGTTCAAGCGCCATCTAC” to “GATGATTGTTCTCCCAGCTGATGAATTTCGCCTCTCGAGTAAACAAATTTTCCTAATCTTTCTGTTCAAGCGCCATCTAC”, the binding signal rises from 2.3 RPM ratio (pull-down/input) to 6.04 RPM ratio (pull-down/input).

Going from “GATGATTGTTCTCCCAGCTGATGAATTTTGTGCCTCGAGTAAACAAATTTTCCTAATCTTTCTGTTCAAGCGCCATCTAC” to “GATGATTGTTCTCCCAGCTGATGAATTCTCTGCCTCGAGTAAACAAATTTTCCTAATCTTTCTGTTCAAGCGCCATCTAC”, the binding signal falls from 1.84 RPM ratio (pull-down/input) to 0.284 RPM ratio (pull-down/input).

Going from “GATGATTGTTCTCCCAGCTGATGAATTCTCCGCCTCGAGTAAACAAATTTTCCTAATCTTTCTGTTCAAGCGCCATCTAC” to “GATGATTGTTCTCCCAGCTGATGAATTCCGCCTCTCGAGTAAACAAATTTTCCTAATCTTTCTGTTCAAGCGCCATCTAC”, the binding signal rises from 0.428 RPM ratio (pull-down/input) to 6.3 RPM ratio (pull-down/input).

First: GATGATTGTTCTCCCAGCTGATGAATTGTTCGCCTCGAGTAAACAAATTTTCCTAATCTTTCTGTTCAAGCGCCATCTAC
Second: GATGATTGTTCTCCCAGCTGATGAATTCCGCGCCTCGAGTAAACAAATTTTCCTAATCTTTCTGTTCAAGCGCCATCTAC
The binding signal of the first is lower: 0.653 RPM ratio (pull-down/input) for the first, 1.68 RPM ratio (pull-down/input) for the second.

“GATGATTGTTCTCCCAGCTGATGAATTGTGCCTCTCGAGTAAACAAATTTTCCTAATCTTTCTGTTCAAGCGCCATCTAC” was tested, and the binding signal was 6.79 RPM ratio (pull-down/input).
